Compounds without any hit were thinned out: in the full panel of roughly 79,000, 15% have a hit. Unmarked numbers belong to inactive results. Active and inactive are the calls of the source. No stated cut-off is given here; in the data, active means growth inhibition above about 70%; inactive means the rest.
experiment: NCI Yeast Anticancer Drug Screen. Data for the bub3 strain (AID 167); conditions: S. cerevisiae bub3 mutant strain, at 50.0 µM, active compounds read high
Procedure, shortened: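 Screening used yeast with an engineered genetic alteration affecting cell cycle control. Compound-exposed cultures were compared with vehicle cultures, and reduced growth was taken as inhibition.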

| Compound | growth inhibition |
| --- | --- |
| C/C(O)=C(/C=N/C(=S)Nc1ccc(S(N)(=O)=O)cc1)C(=O)Nc1ccccc1C | 67.5% |
| CC(C)CC(N)C(=O)NNc1ccccc1 (configuration not stated) | 97.5% (active) |
| CCC(C(c1ccc(Cl)cc1)c1ccc(Cl)c(Cl)c1)[N+](=O)[O-] (configuration not stated) | 47.5% |
| O=C(O)c1nc2cc(C(F)(F)F)ccc2nc1Nc1ccc(F)cc1 | 74.7% (active) |
| Nc1nc(-c2ccccn2)cc2cc(Cl)ccc12 | 8.05% |
| CC1(c2ccccc2)NC(=O)N(CC(=O)N(c2ccccc2)c2ccccc2)C1=O (configuration not stated) | 33.7% |
| O/N=C(/Cc1ccccc1)c1ccc2c(c1)OCO2 | 15.1% |

experiment: NCI Yeast Anticancer Drug Screen. Data for the mlh1 rad18 strain (AID 175); conditions: S. cerevisiae mlh1 rad18 strain growth inhibition; at 5.0 µM (retest, dose inferred, filed as 0.5); active compounds read high
Procedure, shortened: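 Read-out is yeast growth inhibition, calculated against vehicle-only controls. The compound was applied to a strain engineered with DNA damage repair alterations.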

| Compound | growth inhibition |
| --- | --- |
| CCCCCC(C1SC(=S)NC1=O)C1SC(=S)NC1=O (configuration not stated) | 0% |
| CC(C)C1=CC2=CC(=O)C3C(C)(C)CCCC3(C)C2=C(O)C1=O (configuration not stated) | 96% (active) |
| CCOC(=O)C[n+]1c(C)sc2ccccc21 | -3% |
| OCc1c(-c2cccc3ccccc23)sc(-c2cccc3ccccc23)c1CO | 65% |
| CC1=C(C#N)C(=O)OC1(C)C(CC(=O)c1ccccc1)c1ccccc1 (configuration not stated) | 26% |
| O=c1oc2c3ccc4ccccc4c3n(CCCN3CCCCC3)c2c2ccccc12 | -13% |
| Cc1cc(NC(=S)SCc2ccc(F)cc2)ccc1Br | 33% |
| Cc1ccc(C2C(O)=C(c3ccccc3)Sc3ccc(C)cc32)cc1 (configuration not stated) | -8% |
| COC(=O)/C=C1/OC(c2ccccc2)=CC1=O | 9% |
| COc1ccccc1NC(=O)CC(=O)N1N=C(c2ccccc2)C(N=Nc2ccc(Cl)cc2)C1=O (configuration not stated) | 6% |
| CC(=O)NC1=C(Nc2ccc(-c3ccc(NC4=C(NC(C)=O)C(=O)c5ccccc5C4=O)cc3)cc2)C(=O)c2ccccc2C1=O | 99% (active) |
| CCCCCCC(O)CCOC(C)=O (configuration not stated) | -3% |
| CCn1nc(-c2ccccc2)c2c1N(C)c1ccccc1-n1c(-c3ccccc3)nnc1-2 | 7% |
| CC1(CCC(=O)O)c2ccc3ccccc3c2Oc2c1ccc1ccccc21 | 84% (active) |
| CCN1/C(=C\c2cc(C)nc(-c3ccccc3)[n+]2C)C=Cc2ccccc21 | 48% |
| Cc1ccccc1N1C(=O)c2ccccc2C1=O | 0% |
| O=C(Oc1ccccc1)C1CCCCC1C(=O)Oc1ccccc1 (configuration not stated) | -11% |
| Cc1cccc2c1C1c3c(C)cccc3C(O)CC1CC2O (configuration not stated) | 1% |
| CC(C)c1cc2c(cc1O)C(O)C1(O)CCCC(C)(C)[C@H]1CC2 (some centres not stated) | -3% |
| C/C=C/c1ccc(OCC(=O)O)c(OC)c1 | -5% |

| Compound | growth inhibition |
| --- | --- |
| Nc1ccc(S(=O)(=O)NCc2nccs2)cc1 | 11% |
| N#CC(NNC(=O)c1ccccc1O)c1c(O)ccc2ccccc12 (configuration not stated) | 4% |
| Oc1ccc(Cl)cc1Cc1cc(Cl)cc(Cc2cc(Cl)ccc2O)c1O | 14% |
| O=C1CN(CCN2CCOCC2)CC(=O)N2Cc3ccccc3CN12 | 29% |
| CC1CCC(SC2CC(=O)CCC2=O)CC1 (configuration not stated) | -1% |
| Clc1ccc(OCC2CO2)c(Cl)c1 (configuration not stated) | 16% |
| CN=C(N)N/N=C(\C)c1ccc2c(ccc3ccccc32)c1 | 35% |
| Cc1cc(O)c(/C=N/c2nc(-c3cccc([N+](=O)[O-])c3)cs2)c(=O)o1 | 54% |
| COc1cccc2c1OC(c1ccc(Cl)cc1)C([N+](=O)[O-])=C2 (configuration not stated) | 96% (active) |
| COc1ccc(C(=O)C2C(=O)C(=O)OC2C2OC(=O)C(=O)C2C(=O)c2ccc(OC)cc2)cc1 (configuration not stated) | 0% |
| CCCCCCCCCCCCCCCCOc1ccc(S(=O)(=O)N/N=c2/sc3ccc(S(=O)(=O)O)cc3n2C)cc1C(=O)O | -13% |
| O=C(Nc1ccc(F)cc1)N1CCCCC1 | 43% |
| C[CH2][Sn]([CH2]C)([O]C(=O)c1cc(OC)c(OC)c(OC)c1)[O][Sn]([CH2]C)([CH2]C)[O]C(=O)c1cc(OC)c(OC)c(OC)c1 | 27% |
| C/C(O)=C(/C=N/C(=S)Nc1ccc(S(N)(=O)=O)cc1)C(=O)Nc1ccccc1C | 3% |
| CC(C)CC(N)C(=O)NNc1ccccc1 (configuration not stated) | 72% (active) |
| CCC(C(c1ccc(Cl)cc1)c1ccc(Cl)c(Cl)c1)[N+](=O)[O-] (configuration not stated) | 1% |
| O=C(O)c1nc2cc(C(F)(F)F)ccc2nc1Nc1ccc(F)cc1 | 30% |
| Nc1nc(-c2ccccn2)cc2cc(Cl)ccc12 | 94% (active) |
| CC1(c2ccccc2)NC(=O)N(CC(=O)N(c2ccccc2)c2ccccc2)C1=O (configuration not stated) | 12% |
| O/N=C(/Cc1ccccc1)c1ccc2c(c1)OCO2 | -19% |

same assay, conditions: S. cerevisiae mlh1 rad18 strain growth inhibition; at 50.0 µM (retest, dose inferred, filed as 5.0); active compounds read high

| Compound | growth inhibition |
| --- | --- |
| CCCCCC(C1SC(=S)NC1=O)C1SC(=S)NC1=O (configuration not stated) | 3% |
| CC(C)C1=CC2=CC(=O)C3C(C)(C)CCCC3(C)C2=C(O)C1=O (configuration not stated) | 90% (active) |
| CCOC(=O)C[n+]1c(C)sc2ccccc21 | 43% |
| OCc1c(-c2cccc3ccccc23)sc(-c2cccc3ccccc23)c1CO | 70% (active) |
| CC1=C(C#N)C(=O)OC1(C)C(CC(=O)c1ccccc1)c1ccccc1 (configuration not stated) | 23% |
| O=c1oc2c3ccc4ccccc4c3n(CCCN3CCCCC3)c2c2ccccc12 | -13% |
| Cc1cc(NC(=S)SCc2ccc(F)cc2)ccc1Br | 98% (active) |
| Cc1ccc(C2C(O)=C(c3ccccc3)Sc3ccc(C)cc32)cc1 (configuration not stated) | 81% (active) |
| COC(=O)/C=C1/OC(c2ccccc2)=CC1=O | 9% |
| COc1ccccc1NC(=O)CC(=O)N1N=C(c2ccccc2)C(N=Nc2ccc(Cl)cc2)C1=O (configuration not stated) | 6% |
| CC(=O)NC1=C(Nc2ccc(-c3ccc(NC4=C(NC(C)=O)C(=O)c5ccccc5C4=O)cc3)cc2)C(=O)c2ccccc2C1=O | 99% (active) |
| CCCCCCC(O)CCOC(C)=O (configuration not stated) | 4% |
| CCn1nc(-c2ccccc2)c2c1N(C)c1ccccc1-n1c(-c3ccccc3)nnc1-2 | 98% (active) |
| CC1(CCC(=O)O)c2ccc3ccccc3c2Oc2c1ccc1ccccc21 | 92% (active) |
| CCN1/C(=C\c2cc(C)nc(-c3ccccc3)[n+]2C)C=Cc2ccccc21 | 99% (active) |
| Cc1ccccc1N1C(=O)c2ccccc2C1=O | 8% |
| O=C(Oc1ccccc1)C1CCCCC1C(=O)Oc1ccccc1 (configuration not stated) | -6% |
| Cc1cccc2c1C1c3c(C)cccc3C(O)CC1CC2O (configuration not stated) | 28% |
| CC(C)c1cc2c(cc1O)C(O)C1(O)CCCC(C)(C)[C@H]1CC2 (some centres not stated) | 99% (active) |
| C/C=C/c1ccc(OCC(=O)O)c(OC)c1 | -11% |

| Compound | growth inhibition |
| --- | --- |
| Nc1ccc(S(=O)(=O)NCc2nccs2)cc1 | 87% (active) |
| N#CC(NNC(=O)c1ccccc1O)c1c(O)ccc2ccccc12 (configuration not stated) | 82% (active) |
| Oc1ccc(Cl)cc1Cc1cc(Cl)cc(Cc2cc(Cl)ccc2O)c1O | 97% (active) |
| O=C1CN(CCN2CCOCC2)CC(=O)N2Cc3ccccc3CN12 | 64% |
| CC1CCC(SC2CC(=O)CCC2=O)CC1 (configuration not stated) | 98% (active) |
| Clc1ccc(OCC2CO2)c(Cl)c1 (configuration not stated) | 84% (active) |
| CN=C(N)N/N=C(\C)c1ccc2c(ccc3ccccc32)c1 | 97% (active) |
| Cc1cc(O)c(/C=N/c2nc(-c3cccc([N+](=O)[O-])c3)cs2)c(=O)o1 | 99% (active) |
| COc1cccc2c1OC(c1ccc(Cl)cc1)C([N+](=O)[O-])=C2 (configuration not stated) | 95% (active) |
| COc1ccc(C(=O)C2C(=O)C(=O)OC2C2OC(=O)C(=O)C2C(=O)c2ccc(OC)cc2)cc1 (configuration not stated) | -1% |
| CCCCCCCCCCCCCCCCOc1ccc(S(=O)(=O)N/N=c2/sc3ccc(S(=O)(=O)O)cc3n2C)cc1C(=O)O | 88% (active) |
| O=C(Nc1ccc(F)cc1)N1CCCCC1 | 39% |
| C[CH2][Sn]([CH2]C)([O]C(=O)c1cc(OC)c(OC)c(OC)c1)[O][Sn]([CH2]C)([CH2]C)[O]C(=O)c1cc(OC)c(OC)c(OC)c1 | 85% (active) |
| C/C(O)=C(/C=N/C(=S)Nc1ccc(S(N)(=O)=O)cc1)C(=O)Nc1ccccc1C | -15% |
| CC(C)CC(N)C(=O)NNc1ccccc1 (configuration not stated) | 99% (active) |
| CCC(C(c1ccc(Cl)cc1)c1ccc(Cl)c(Cl)c1)[N+](=O)[O-] (configuration not stated) | 32% |
| O=C(O)c1nc2cc(C(F)(F)F)ccc2nc1Nc1ccc(F)cc1 | 75% (active) |
| Nc1nc(-c2ccccn2)cc2cc(Cl)ccc12 | 98% (active) |
| CC1(c2ccccc2)NC(=O)N(CC(=O)N(c2ccccc2)c2ccccc2)C1=O (configuration not stated) | 39% |
| O/N=C(/Cc1ccccc1)c1ccc2c(c1)OCO2 | 10% |

— PubChem BioAssay (NCI)
